Data published in PubChem BioAssay.
The source made the active and inactive calls.

Tests used:
[1] = system: Plasmodium falciparum Sir2 (PF13_0152, Sir2A); test: pfSir2 binders on small-molecule microarrays, primary screen, biochemical, small-molecule microarray, 635 nm fluorescence (AID 1098); settings: small-molecule microarray binding, fluorescence 635 nm; higher = more signal;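 also: score merges spot fluorescence intensity with its signal-to-noise ratio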
[2] = small-molecule microarray binders of probe aDKK1, primary screen, biochemical, biotinylated probe, 635/667 nm fluorescence (AID 1099); settings: higher = more signal;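 also: score merges 667nm spot fluorescence with signal to noise across triplicate slides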
[3] = small-molecule microarray binders of probe aCHRDL2, primary screen, biochemical, biotinylated probe, 635/667 nm fluorescence (AID 1100); settings: higher = more signal
[4] = splicing luciferase reporter signal modulators, primary screen, spliceosome inhibition project, cell-based, HEK293, splice +/- reporter (AID 1101); settings: luminescence, 24 h, higher = more signal, called active from +8 up or from −8 down;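 also: HEK293 cells carrying a splicing-competent luciferase reporter gene; test concentration not given here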
[5] = target: Fibroblast growth factor 10 (Homo sapiens) (UniProt O15520); test: FGF10 binders on small-molecule microarrays, primary screen, biochemical, small-molecule microarray, 635 nm fluorescence (AID 1102); settings: FGF10 binding, fluorescence 635 nm, higher = more signal
[6] = system: glycogen synthase kinase-3 (GSK3A per assay name; protocol says GSK3B); test: GSK3 binders on small-molecule microarrays, primary screen, biochemical, small-molecule microarray, 635 nm fluorescence, GSK3A (AID 1103); settings: small-molecule microarray binding, fluorescence 635 nm; higher = more signal; also: the record names both GSK3A and GSK3B
[7] = target: Epidermal growth factor receptor (Homo sapiens) (UniProt P00533); test: EGFR binders on small-molecule microarrays, primary screen, biochemical, small-molecule microarray, 635 nm fluorescence (AID 1104); settings: EGFR binding, higher = more signal;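 also: score merges 667 nm emission intensity with spot signal to noise over triplicate slides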
[8] = target: Follistatin-related protein 3 (Homo sapiens) (UniProt O95633); test: FSTL3 binders on small-molecule microarrays, primary screen, biochemical, small-molecule microarray, 635 nm fluorescence (AID 1105); settings: FSTL3 binding, higher = more signal;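 also: score merges emission near 667 nm and signal to noise per printed spot across three slides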
[9] = target: Dickkopf-related protein 1 (Homo sapiens) (UniProt O94907); test: DKK1 binders on small-molecule microarrays, primary screen, biochemical, small-molecule microarray, 635 nm fluorescence scan (AID 1106); settings: DKK1 binding, higher = more signal;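 also: score merges emission near 667 nm with signal to noise over three replicate slides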
[10] = system: Inhibin beta A chain (activin A); test: INHBA (activin A) binders on microarrays, primary screen, biochemical, small-molecule microarray, 635 nm fluorescence scan (AID 1107); settings: small-molecule microarray binding, higher = more signal;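 also: mouse activin A protein probed at 4.33 µg/mL on printed slides; score merges bound-protein fluorescence near 667 nm with spot signal-to-noise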
[11] = system: Human papillomavirus type 1a protein E7 (residues 44-93); test: HPV1a E7 fragment binders on microarrays, primary screen, biochemical, small-molecule microarray, residues 44-93, 635 nm fluorescence (AID 1108); settings: small-molecule microarray binding, fluorescence 635 nm; higher = more signal;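 also: E7 fragment applied at 1 µg/mL in TBST for 1 h at 4 C; score combines spot fluorescence with its signal to noise ratio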
[12] = modulators of HCV replicon luciferase signal, primary screen, HCV replication inhibitor project, Huh7 cells, luciferase reporter (AID 1109); settings: 48 h, higher = more signal;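 also: huh7 hepatoma cells harbouring a luciferase neomycin HCV replicon reporter; luciferase luminescence as measure of HCV replicon replication; test concentration not given here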
[13] = target: Left-right determination factor 2 (Homo sapiens) (UniProt O00292); test: LEFTY2 binders on small-molecule microarrays, primary screen, biochemical, small-molecule microarray, 635 nm fluorescence scan (AID 1110); settings: LEFTY2 binding, higher = more signal
[14] = target: Calmodulin-1 (Homo sapiens) (UniProt P0DP23); test: CALM1 binders on microarrays, EGTA buffer, profiling panel, biochemical, small-molecule microarray, Cy5-labelled CALM1 (AID 1111); settings: Cy5-CALM1 binding fluorescence, higher = more signal;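 also: labelled calmodulin applied in Tris saline Tween buffer holding calcium plus EGTA and DTT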
[15] = target: Calmodulin-1 (Homo sapiens) (UniProt P0DP23); test: calcium-bound CALM1 binders on microarrays, profiling panel, artefact control for SMM control-protein annotation, biochemical, small-molecule microarray, Cy5-labelled CALM1, plus calcium (AID 1112); settings: Cy5-CALM1 binding fluorescence, higher = more signal;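 also: score merges spot fluorescence with signal to noise from triplicate slides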
[16] = small-molecule microarray binders of probe aWnt5a, primary screen, biochemical, biotinylated probe, 635/667 nm fluorescence (AID 1113); settings: higher = more signal;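 also: score merges 667 nm fluorescence intensity with signal-to-noise per printed feature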
[17] = small-molecule microarray binders of probe aShh, primary screen, biochemical, biotinylated probe, 635/667 nm fluorescence (AID 1114); settings: higher = more signal;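 also: probe is biotin-labelled aShh protein from a stem cell growth factor screen; measures binding of labelled protein to compounds printed on the slide; score merges feature fluorescence at 667 nm with signal-to-noise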
[18] = small-molecule microarray binders of probe aNog, primary screen, biochemical, biotinylated probe, 635/667 nm fluorescence (AID 1115); settings: higher = more signal;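 also: probe is biotinylated aNog protein used at 0.15 µg/mL for 1 h at 4 C; z-score combines 667 nm fluorescence of each spot with its signal to noise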
[19] = target: Torsin-1A-interacting protein 1 (Homo sapiens) (UniProt Q5JTV8); test: LAP1 binders from COS7 cell lysate, primary screen, small-molecule microarray, 635/667 nm fluorescence (AID 1116); settings: COS7-hLAP1 lysate binding, 635 nm fluorescence, higher = more signal
[20] = target: Alpha-bungarotoxin (Bungarus multicinctus) (UniProt P60615); test: alpha-bungarotoxin binders on microarray, profiling panel, artefact control for SMM control protein annotation, biochemical, small-molecule microarray, Alexa647 label, 635/667 nm fluorescence (AID 1117); settings: alpha-BTX-A647 binding fluorescence, higher = more signal
Alpha-bungarotoxin (Bungarus multicinctus), sequence (P60615 whole entry, looked up): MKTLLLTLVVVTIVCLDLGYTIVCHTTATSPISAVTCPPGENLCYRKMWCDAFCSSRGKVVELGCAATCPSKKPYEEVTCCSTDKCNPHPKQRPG

Left-right determination factor 2 (Homo sapiens), sequence (O00292 whole entry, looked up): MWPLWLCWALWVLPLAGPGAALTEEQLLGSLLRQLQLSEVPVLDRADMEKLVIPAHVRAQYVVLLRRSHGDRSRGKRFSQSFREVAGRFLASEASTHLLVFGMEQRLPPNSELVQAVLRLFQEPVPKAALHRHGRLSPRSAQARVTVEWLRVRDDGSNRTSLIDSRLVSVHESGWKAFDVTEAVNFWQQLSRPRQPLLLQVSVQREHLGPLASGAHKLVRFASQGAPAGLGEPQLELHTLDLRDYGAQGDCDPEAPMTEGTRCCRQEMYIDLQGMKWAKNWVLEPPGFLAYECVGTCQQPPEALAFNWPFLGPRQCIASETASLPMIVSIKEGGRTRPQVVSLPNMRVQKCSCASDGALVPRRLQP
Epidermal growth factor receptor (Homo sapiens), sequence (P00533 whole entry, looked up): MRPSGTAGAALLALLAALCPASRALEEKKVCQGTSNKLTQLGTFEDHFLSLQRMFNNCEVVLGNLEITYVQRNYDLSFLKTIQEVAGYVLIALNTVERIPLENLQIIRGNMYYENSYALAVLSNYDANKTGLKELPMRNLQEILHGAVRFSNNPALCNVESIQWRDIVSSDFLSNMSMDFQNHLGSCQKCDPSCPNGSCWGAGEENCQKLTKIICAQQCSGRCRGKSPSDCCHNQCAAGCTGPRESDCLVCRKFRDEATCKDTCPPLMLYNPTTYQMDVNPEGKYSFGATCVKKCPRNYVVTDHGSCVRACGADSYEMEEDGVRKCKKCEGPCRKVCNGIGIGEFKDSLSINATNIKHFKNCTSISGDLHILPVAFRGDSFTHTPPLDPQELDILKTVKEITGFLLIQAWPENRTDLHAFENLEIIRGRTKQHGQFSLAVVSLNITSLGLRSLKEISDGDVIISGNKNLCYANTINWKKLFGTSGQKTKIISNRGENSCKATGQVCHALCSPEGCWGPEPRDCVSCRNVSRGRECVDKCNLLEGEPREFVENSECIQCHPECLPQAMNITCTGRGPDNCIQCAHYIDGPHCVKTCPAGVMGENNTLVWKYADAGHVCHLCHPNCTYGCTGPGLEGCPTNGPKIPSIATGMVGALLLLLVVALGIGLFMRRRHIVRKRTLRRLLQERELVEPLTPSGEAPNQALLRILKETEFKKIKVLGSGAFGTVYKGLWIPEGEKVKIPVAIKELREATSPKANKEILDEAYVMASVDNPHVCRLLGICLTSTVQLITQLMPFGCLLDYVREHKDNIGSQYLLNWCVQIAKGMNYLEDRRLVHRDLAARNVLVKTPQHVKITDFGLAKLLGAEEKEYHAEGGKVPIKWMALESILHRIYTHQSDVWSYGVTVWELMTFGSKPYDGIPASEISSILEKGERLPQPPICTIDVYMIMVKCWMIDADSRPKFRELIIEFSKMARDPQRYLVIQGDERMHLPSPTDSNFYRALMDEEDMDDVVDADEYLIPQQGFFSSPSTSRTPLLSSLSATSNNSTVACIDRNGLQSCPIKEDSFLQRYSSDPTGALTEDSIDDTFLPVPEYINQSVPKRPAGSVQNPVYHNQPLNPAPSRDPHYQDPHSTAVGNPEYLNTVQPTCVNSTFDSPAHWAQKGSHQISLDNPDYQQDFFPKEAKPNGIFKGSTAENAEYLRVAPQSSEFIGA
Dickkopf-related protein 1 (Homo sapiens), sequence (O94907 whole entry, looked up): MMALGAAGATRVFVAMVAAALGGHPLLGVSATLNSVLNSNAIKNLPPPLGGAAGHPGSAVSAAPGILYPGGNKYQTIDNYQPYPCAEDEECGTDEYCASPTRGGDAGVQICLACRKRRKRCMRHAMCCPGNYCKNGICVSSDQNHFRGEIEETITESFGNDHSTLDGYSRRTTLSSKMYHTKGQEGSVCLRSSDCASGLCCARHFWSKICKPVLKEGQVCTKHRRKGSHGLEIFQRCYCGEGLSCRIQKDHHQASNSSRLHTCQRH
Torsin-1A-interacting protein 1 (Homo sapiens), sequence (Q5JTV8 whole entry, looked up): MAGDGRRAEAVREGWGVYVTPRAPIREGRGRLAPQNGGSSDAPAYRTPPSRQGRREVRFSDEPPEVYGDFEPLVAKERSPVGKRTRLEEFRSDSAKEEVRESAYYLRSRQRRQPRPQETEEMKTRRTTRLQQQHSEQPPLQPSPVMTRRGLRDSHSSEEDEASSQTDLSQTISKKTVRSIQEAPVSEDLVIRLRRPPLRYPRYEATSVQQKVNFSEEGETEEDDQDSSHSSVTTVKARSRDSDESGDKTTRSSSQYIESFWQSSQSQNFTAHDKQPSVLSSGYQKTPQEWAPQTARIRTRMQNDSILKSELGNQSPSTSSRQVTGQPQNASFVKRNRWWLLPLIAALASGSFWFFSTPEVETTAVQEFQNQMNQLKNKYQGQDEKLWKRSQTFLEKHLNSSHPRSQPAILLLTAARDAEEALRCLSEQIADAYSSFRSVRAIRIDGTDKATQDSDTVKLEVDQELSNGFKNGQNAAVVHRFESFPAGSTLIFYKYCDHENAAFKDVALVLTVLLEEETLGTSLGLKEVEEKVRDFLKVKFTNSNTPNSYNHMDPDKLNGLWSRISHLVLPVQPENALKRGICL
Follistatin-related protein 3 (Homo sapiens), sequence (O95633 whole entry, looked up): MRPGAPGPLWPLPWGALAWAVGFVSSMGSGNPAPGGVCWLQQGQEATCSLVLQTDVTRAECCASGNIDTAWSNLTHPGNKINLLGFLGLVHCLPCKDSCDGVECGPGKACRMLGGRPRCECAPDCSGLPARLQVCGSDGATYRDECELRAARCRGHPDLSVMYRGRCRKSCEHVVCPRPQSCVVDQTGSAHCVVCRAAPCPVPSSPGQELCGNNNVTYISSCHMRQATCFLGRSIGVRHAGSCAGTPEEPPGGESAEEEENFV
Fibroblast growth factor 10 (Homo sapiens), sequence (O15520 whole entry, looked up): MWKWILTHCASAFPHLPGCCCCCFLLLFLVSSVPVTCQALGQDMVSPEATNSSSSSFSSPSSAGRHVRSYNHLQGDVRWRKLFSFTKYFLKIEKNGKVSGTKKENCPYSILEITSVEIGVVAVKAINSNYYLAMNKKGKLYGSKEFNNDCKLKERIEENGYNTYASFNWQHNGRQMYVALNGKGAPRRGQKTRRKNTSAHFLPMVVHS

Structure (SMILES)	composite z-score [1]	composite z-score [2]	composite z-score [3]	z-score [4]	composite z-score [5]	composite z-score [6]	composite z-score [7]	composite z-score [8]	composite z-score [9]	composite z-score [10]	composite z-score [11]	z-score [12]	composite z-score [13]	composite z-score [14]	composite z-score [15]	composite z-score [16]	composite z-score [17]	composite z-score [18]	composite z-score [19]	composite z-score [20]
O=C(CS)NCCCCCNC(=O)[C@H]1C[C@H]2C(=O)NCC(=O)N2[C@H]1c1cccc(OCCO)c1	1.59	-0.248	0.504	-0.957 (inactive)	-0.0137	-1.11	-0.538	0.101	0.129	-0.462	-1.02	1.34	-0.356	-0.213	0.787	-0.152	0.294	-0.311	-0.631	0.854
O=C(NCCN1CCOCC1)[C@@H]1c2ccccc2C(=O)N(Cc2cc(C(F)(F)F)cc(C(F)(F)F)c2)[C@H]1c1ccc(CO)cc1	1.51	0.254	0.851	0.91 (inactive)	-1.17	-0.332	-1.35	-1.55	-1.23	-1.54	1.35	-1.16	-0.775	-0.253	-0.198	-0.0161	0.123	0.0763	-0.729	2.1
CCOC(=O)C1=CC[C@@H](c2ccccc2)N(S(=O)(=O)c2ccc(C)cc2)[C@H]1c1ccc(CC)cc1	0.375	0.961	0.538	0.425 (inactive)	0.393	1.17	0.221	0.395	-0.112	0.965	1.4	-1.8	0.353	1.21	0.511	-0.0384	-0.264	0.733	0.331	0.569
CC(=O)n1cc(C(O)C2C=CC3C(=O)NC(=O)C3N2Nc2ccccn2)c2ccccc21 (stereo not given)	0.452	-0.0908	0.0413	2.28 (inactive)	0.168	0.0973	0.523	0.225	0.339	0.709	-0.0484	-0.75	0.0729	-0.2	-0.36	-0.124	-0.138	-0.0615	-0.19	0.751
CCOC(=O)C1=CC[C@@H](c2ccc(C(F)(F)F)cc2)N(S(=O)(=O)c2ccc(C)cc2)[C@H]1c1ccccc1	0.544	1	1.12	-2.54 (inactive)	0.485	1.31	-0.0946	0.799	-0.305	-0.0699	0.277	-1.1	0.221	2.08	0.55	0.201	0.109	1.43	1.51	1.56
CCOC(=O)C1=CC[C@H]2C(=O)N(c3ccccc3)C(=O)[C@@H]12	1.67	0.143	0.0364	0.406 (inactive)	1.19	0.571	0.55	1.01	0.56	0.304	1.51	-1.36	0.791	0.802	-0.513	0.027	-0.0793	1.15	1.14	0.203
